Assay outcomes deposited in PubChem by Emory University Molecular Libraries Screening Center.
This is one part of a sample in which hits are shown more often than they occur.
14-3-3 PPI: alters human 14-3-3 gamma binding to Raf peptide. P61981. FP, 14-3-3gamma / TMR-pS259-Raf peptide binding. inhibition, % at 40 µM. 160,000 compounds, 0.19% hits; in the data active = inhibition above about 30%
Target sequence (P61981 whole entry, looked up): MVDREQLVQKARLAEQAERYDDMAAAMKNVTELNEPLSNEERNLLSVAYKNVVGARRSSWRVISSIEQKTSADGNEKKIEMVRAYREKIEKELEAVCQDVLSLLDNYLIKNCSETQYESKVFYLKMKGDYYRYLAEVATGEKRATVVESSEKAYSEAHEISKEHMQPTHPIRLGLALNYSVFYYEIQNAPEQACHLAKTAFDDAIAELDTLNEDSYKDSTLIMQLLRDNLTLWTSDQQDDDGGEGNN
Numbers stand for hits; - = inactive; + = active, no number; ! = not confirmed by another sample.

SMILES	14-3-3 PPI
CN(C)c1ccc(/C=C2\C(=O)Nc3ccccc32)cc1	38
COc1ccc2oc(=O)c(C(=O)NCc3ccccc3)cc2c1	-
CN(c1ccc(C(=O)NCc2ccccc2)cc1)S(=O)(=O)c1ccccc1	-
O=C1c2ccccc2-c2c(NC3CCCCC3)c(=O)[nH]c3cccc1c23	+
CC1C2NC(=S)N(c3ccc(F)cc3)C1(C)Oc1ccccc12 (stereo unspecified)	-
C1=CCC(CN2CCN(C3CCCCC3)CC2)CC1 (stereo unspecified)	-
COc1ccc(OCC(=O)N2CCN(S(=O)(=O)c3ccc(NC(C)=O)cc3)CC2)cc1	-
C=CCc1cccc(/C=N/c2ncn[nH]2)c1O	-
O=C(O)C1CCCN1S(=O)(=O)c1ccc(F)cc1 (stereo unspecified)	-
C=CCC1C=CCC(CC=C)N1C(=O)C(F)(F)F (stereo unspecified)	-
CSC1=NC(=Cc2ccc(N(C)C)cc2)C(=O)S1	125.4
COCCn1c(=S)[nH]c2cc3ccccc3cc2c1=O	-
CC1CC(=O)N(c2ccc(N(C)Cc3ccccc3)c([N+](=O)[O-])c2)C1=O (stereo unspecified)	-
C=CCNc1ccc2c3c(cccc13)C(=O)N(C)C2=O	-
Oc1ccc(Cl)cc1C=Nc1ccc2nc(-c3ccccc3)[nH]c2c1	30.4
COc1ccc(OC)c(NC(=O)CCN2CCCCC2)c1	-
COc1ccc(OC)c(NC(=O)c2c(C)c(-c3ccccc3)nc3ccccc23)c1	53.3
CC(=O)C(c1ccccc1)C(C#N)(C#N)C(C#N)C#N (stereo unspecified)	67
COc1ccc(N=Cc2cc(Cl)cc([N+](=O)[O-])c2O)cc1Cl	-
Cc1ccc(C2=CC(c3ccc(C)cc3)n3nnnc3N2)cc1 (stereo unspecified)	-
CCC(C)OC(=O)C1=C(C)NC2=C(C(=O)CC(c3ccccc3)C2)C1c1cc(OC)c(OC)cc1Br (stereo unspecified)	39
CNC(=O)CN(c1cc(C(F)(F)F)ccc1Cl)S(=O)(=O)c1ccccc1	-
CCC(C)OC(=O)C1=C(C)NC2=C(C(=O)CC(c3ccc(OC)cc3)C2)C1c1ccc(OC)c(OC)c1 (stereo unspecified)	-
COc1ccccc1NC(=O)Nc1nnc(-c2ccncc2)s1	-
CCN(CCNC(=O)C1CCCN(S(=O)(=O)c2cccs2)C1)c1ccccc1 (stereo unspecified)	-
SMILES	14-3-3 PPI
CCn1c2ccc(Cl)cc2c2nc3ccccc3nc21	-
Cc1nnc(-c2ccccc2)nn1	86.2
COCCN1C2=C(C(=O)CC(C)(C)C2)C(c2ccc(O)c(Cl)c2)C2=C1CC(C)(C)CC2=O	-
c1cc(-c2ccc3nsnc3c2)c2cc3nsnc3cc2c1	-
Cc1ccc(C2C=C(c3cccs3)Nc3nnnn32)cc1 (stereo unspecified)	37.3
Cc1ccsc1CN1CC(=O)N(c2cccc(Cl)c2C)C1=S	-
COc1ccc(C=Nc2ccc3nc(-c4ccccc4)[nH]c3c2)cc1OC	-
O=C1c2cccc3c(NCCO)ccc(c23)C(=O)N1c1ccc(Cl)cc1	140
CC1=CC(C#N)(C#N)C(C#N)(C#N)C(c2ccccc2)N1 (stereo unspecified)	72.7
Clc1ccc(CSc2nnc3c(n2)OC(c2ccncc2)Nc2ccccc2-3)cc1 (stereo unspecified)	-
O=C(C[n+]1cccc(Br)c1)c1ccccc1	-
COC(=O)c1c(NC(=O)c2ccccc2C)sc2c1CCCC2	-
COc1cccc2c1C(=O)c1c(O)c3c(c(O)c1C2=O)C[C@@](O)(C(C)=O)C[C@@H]3O[C@H]1C[C@H](N)[C@H](O)[C@H](C)O1	-
CCOC(=O)c1ccc(N2C(=S)NC3c4cccc(OCC)c4OC2(C)C3C(=O)N(C)C)cc1 (stereo unspecified)	-
CCC(C)OC(=O)C1=C(C)NC2=C(C(=O)CC(c3ccccc3)C2)C1c1cccc2ccccc12 (stereo unspecified)	-
NC(=O)c1c(NC(=O)c2ccccc2Cl)sc2c1CCCC2	-
CCCCSc1nnc2c(n1)OC(c1cccc(OCC)c1OC)Nc1ccccc1-2 (stereo unspecified)	70
Cc1ccccc1Nc1ccc2noc3c2c1C(=O)c1ccccc1-3	-
O=C(O)Cn1c(-c2ccccc2)nc2ccccc21	-
Cc1ccc(N=C2C(=O)Nc3ccccc32)cc1	-
CCN(CC)C(=O)C[n+]1ccc(C(N)=O)cc1	-
CN1C(=O)c2cccc(NCCCCN3C(=O)c4ccccc4C3=O)c2C1=O	-
O=C(Cn1c(=O)sc2ccccc21)NC1CCCc2ccccc21 (stereo unspecified)	-
CCc1sc(-c2cc3ccc(OC(C)=O)cc3oc2=O)nc1-c1ccc(C)cc1	-
Cc1ccc(S(=O)(=O)N2CCCC2C(=O)O)cc1 (stereo unspecified)	53!
SMILES	14-3-3 PPI
CCCSc1nnc2c(n1)OC(C)Nc1ccccc1-2 (stereo unspecified)	-
CCN1C(=O)c2cccc3c(S(=O)(=O)N4CCCC4)ccc1c23	-
O=C(NCCc1ccccc1)c1ccc2c(=O)n(-c3ccc(F)cc3)c(=S)[nH]c2c1	-
CCOC(=O)c1ccc(N2C(=O)c3cccc4c(Cl)ccc(c34)C2=O)cc1	-
COc1ccc2c3c(cccc13)C(=O)c1ccccc1-2	32
COc1ccc2cc3cc(C(=O)NC(C)CCc4ccccc4)sc3nc2c1 (stereo unspecified)	-
Cc1c(N)cccc1-c1nc2ccccc2s1	-
COCCNC(=O)C1CCC(Cn2c(=O)[nH]c3ccsc3c2=O)CC1 (stereo unspecified)	-
O=[N+]([O-])c1cccc(NCc2cccs2)c1	-
Cc1nnc(Sc2cc(C(=O)NCc3cccnc3)c3ccccc3n2)s1	-
Cc1cccc(-n2ncc3c(Nc4cccc5ccccc45)ncnc32)c1	-
Cc1ccc(CSc2nnc3c(n2)OC(c2ccc(C(=O)O)cc2)Nc2ccccc2-3)cc1 (stereo unspecified)	-
COc1cc2ccccc2cc1C(=O)Nc1ccccc1Oc1ccccc1	-
COc1cc(C(=O)C(=O)c2cc(OC)c(OC)c(OC)c2)cc(OC)c1OC	-
O=C(C[n+]1ccc2ccccc2c1)c1ccccc1	44.9
Cc1ccc2nc(-c3ccc(NC(=O)COc4cccc(Br)c4)cc3)sc2c1	-
CCC1=C(C)C(c2ccccc2)NC(=S)N1 (stereo unspecified)	-
CC(=O)c1cccc(NC(=O)c2ccc3c(c2)OCCO3)c1	-
COC(=O)c1c(C)oc2ccc(NS(=O)(=O)c3ccc(C(C)C)cc3)cc12	-
NC(=O)Cc1ccc(OCC(=O)Nc2ccc(OC(F)(F)F)cc2)cc1	-
CCOc1ccc(NC(=O)c2cc(-c3cccs3)nc3ccccc23)cc1	-
CC(=O)N1c2ccc(S(=O)(=O)CCC(=O)Nc3ccc(Br)cc3C)cc2CC1C (stereo unspecified)	-
CCOP(=O)(OCC)C(C)(C)N=C1SC(c2ccc(OC)cc2)(C(F)(F)F)NC(=O)N1c1ccccc1 (stereo unspecified)	-
Cc1ccc(Cc2c(C)nc3c(C(=O)N(C)CCc4ccccn4)cnn3c2C)cc1	-
CCN(CC)CCCn1c(=S)[nH]c2ccc(N3CCOCC3)cc2c1=O	-
SMILES	14-3-3 PPI
O=C(Cn1cnc2scc(-c3ccccc3)c2c1=O)c1ccc(Br)cc1	-
CCCn1cnc2sc(C(=O)Nc3cccc(Cl)c3)c(C)c2c1=O	-
CCOc1ccc(/C(O)=C2\C(=O)C(=O)N(c3nccs3)C2c2ccc(C(C)C)cc2)cc1 (stereo unspecified)	-
CCn1c2ccccc2c2nc3cc4ccccc4cc3nc21	115.7
Cc1cc(O)c(C=Nc2ccccc2Cl)c(C)c1Cl	-
O=C1C(=O)N(CCCn2ccnc2)C(c2ccc(Cl)cc2)/C1=C(\O)c1ccc(Br)cc1 (stereo unspecified)	-
